Experiment [1] relates to Plasmodium falciparum Sir2 (PF13_0152, Sir2A). As to the kind of experiment: Plasmodium falciparum Sir2A binding compounds – biochemical, small-molecule microarray, 635 nm fluorescence, primary screen (AID 1098).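 Note: score merges spot fluorescence intensity with its signal-to-noise ratio.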 The conditions noted are these: fluorescence 635 nm, higher = more signal.
Experiment [2] can be described thus: probe aDKK1 binding to arrayed compounds – biochemical, biotinylated probe, 635/667 nm fluorescence, primary screen (AID 1099).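 Note: score merges 667nm spot fluorescence with signal to noise across triplicate slides.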 The conditions noted are these: small-molecule microarray, higher = more signal.
Experiment [3] is described as follows: probe aCHRDL2 binding to arrayed compounds – biochemical, biotinylated probe, 635/667 nm fluorescence, primary screen (AID 1100). The conditions noted are these: small-molecule microarray, higher = more signal.
The nature of experiment [4]: change in splice reporter luminescence, either direction, cell-based, HEK293, spliceosome inhibition project, primary screen (AID 1101).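 Note: HEK293 cells carrying a splicing-competent luciferase reporter gene; test concentration not given here.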 The conditions noted are these: HEK293 splicing luciferase reporter, 24 h, higher = more signal, called active from +8 up or from −8 down.
Experiment [5] has as its target Fibroblast growth factor 10 (Homo sapiens) (UniProt O15520). Kind of experiment: compounds binding fibroblast growth factor 10 – biochemical, small-molecule microarray, 635 nm fluorescence, primary screen (AID 1102). The conditions noted are these: FGF10 binding, fluorescence 635 nm, higher = more signal.
For experiment [6], the system named is glycogen synthase kinase-3 (GSK3A per assay name; protocol says GSK3B). Kind of experiment: compounds binding glycogen synthase kinase-3 – biochemical, small-molecule microarray, 635 nm fluorescence, GSK3A, primary screen (AID 1103). Note: the record names both GSK3A and GSK3B. The conditions noted are these: fluorescence 635 nm, higher = more signal.
Experiment [7] deals with Epidermal growth factor receptor (Homo sapiens) (UniProt P00533). As to the kind of experiment: compounds binding epidermal growth factor receptor – biochemical, small-molecule microarray, 635 nm fluorescence, primary screen (AID 1104).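 Note: score merges 667 nm emission intensity with spot signal to noise over triplicate slides.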 The conditions noted are these: EGFR binding, higher = more signal.
For experiment [8], the target named is Follistatin-related protein 3 (Homo sapiens) (UniProt O95633). Kind of experiment: compounds binding follistatin-related protein 3 – biochemical, small-molecule microarray, 635 nm fluorescence, primary screen (AID 1105).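 Note: score merges emission near 667 nm and signal to noise per printed spot across three slides.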 The conditions noted are these: FSTL3 binding, higher = more signal.
The target in experiment [9] is Dickkopf-related protein 1 (Homo sapiens) (UniProt O94907). Kind of experiment: small molecules binding DKK1 protein – biochemical, small-molecule microarray, 635 nm fluorescence scan, primary screen (AID 1106).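 Note: score merges emission near 667 nm with signal to noise over three replicate slides.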 The conditions noted are these: higher = more signal.
In experiment [10] the test system is Inhibin beta A chain (activin A). Kind of experiment: small molecules binding activin A – biochemical, small-molecule microarray, 635 nm fluorescence scan, primary screen (AID 1107).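 Note: mouse activin A protein probed at 4.33 µg/mL on printed slides; score merges bound-protein fluorescence near 667 nm with spot signal-to-noise.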 The conditions noted are these: INHBA, higher = more signal.
Experiment [11] concerns Human papillomavirus type 1a protein E7 (residues 44-93). As to the kind of experiment: small molecules binding HPV E7 44-93 – biochemical, small-molecule microarray, residues 44-93, 635 nm fluorescence, primary screen (AID 1108).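 Note: E7 fragment applied at 1 µg/mL in TBST for 1 h at 4 C; score combines spot fluorescence with its signal to noise ratio.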 The conditions noted are these: fluorescence 635 nm, higher = more signal.
Experiment [12] is described as follows: hepatitis C replication reporter changes, two-sided – Huh7 cells, luciferase reporter, HCV replication inhibitor project, primary screen (AID 1109).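 Note: huh7 hepatoma cells harbouring a luciferase neomycin HCV replicon reporter; luciferase luminescence as measure of HCV replicon replication; test concentration not given here.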 The conditions noted are these: Huh7 HCV replicon luciferase reporter, 48 h; higher = more signal. On the technique in general: A reporter such as luciferase makes a cellular process visible.
Experiment [13] addresses Left-right determination factor 2 (Homo sapiens) (UniProt O00292). As to the kind of experiment: small molecules binding LEFTY2 protein – biochemical, small-molecule microarray, 635 nm fluorescence scan, primary screen (AID 1110). The conditions noted are these: higher = more signal.
The target of experiment [14] is Calmodulin-1 (Homo sapiens) (UniProt P0DP23). Kind of experiment: small molecules binding calmodulin-1 with EGTA – biochemical, small-molecule microarray, Cy5-labelled CALM1, profiling panel (AID 1111).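 Note: labelled calmodulin applied in Tris saline Tween buffer holding calcium plus EGTA and DTT.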 The conditions noted are these: Cy5-CALM1 binding fluorescence, higher = more signal.
The target is the same in experiment [15]. Kind of experiment: small molecules binding Ca-loaded calmodulin-1 – biochemical, small-molecule microarray, Cy5-labelled CALM1, plus calcium, artefact control for SMM control-protein annotation, profiling panel (AID 1112).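 Note: score merges spot fluorescence with signal to noise from triplicate slides.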 The conditions noted are these: Cy5-CALM1 binding fluorescence, higher = more signal.
Experiment [16] in a line: probe aWnt5a binding to arrayed compounds – biochemical, biotinylated probe, 635/667 nm fluorescence, primary screen (AID 1113).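 Note: score merges 667 nm fluorescence intensity with signal-to-noise per printed feature.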 The conditions noted are these: small-molecule microarray, higher = more signal.
The nature of experiment [17]: probe aShh binding to arrayed compounds – biochemical, biotinylated probe, 635/667 nm fluorescence, primary screen (AID 1114).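 Note: probe is biotin-labelled aShh protein from a stem cell growth factor screen; measures binding of labelled protein to compounds printed on the slide; score merges feature fluorescence at 667 nm with signal-to-noise.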 The conditions noted are these: small-molecule microarray, higher = more signal.
Experiment [18] can be described thus: probe aNog binding to arrayed compounds – biochemical, biotinylated probe, 635/667 nm fluorescence, primary screen (AID 1115).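 Note: probe is biotinylated aNog protein used at 0.15 µg/mL for 1 h at 4 C; z-score combines 667 nm fluorescence of each spot with its signal to noise.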 The conditions noted are these: small-molecule microarray, higher = more signal.
Experiment [19] has as its target Torsin-1A-interacting protein 1 (Homo sapiens) (UniProt Q5JTV8). Kind of experiment: compound microarray binding of lysate hLAP1 – cell lysate, small-molecule microarray, COS7 lysate, 635/667 nm fluorescence, primary screen (AID 1116). The conditions noted are these: 635 nm fluorescence, higher = more signal.
In experiment [20] the target is Alpha-bungarotoxin (Bungarus multicinctus) (UniProt P60615). As to the kind of experiment: compounds binding labelled alpha-BTX control protein – biochemical, small-molecule microarray, Alexa647 label, 635/667 nm fluorescence, artefact control for SMM control protein annotation, profiling panel (AID 1117). The conditions noted are these: alpha-BTX-A647 binding fluorescence, higher = more signal.

The source made the active and inactive calls.

Epidermal growth factor receptor (Homo sapiens), sequence (P00533 whole entry, looked up): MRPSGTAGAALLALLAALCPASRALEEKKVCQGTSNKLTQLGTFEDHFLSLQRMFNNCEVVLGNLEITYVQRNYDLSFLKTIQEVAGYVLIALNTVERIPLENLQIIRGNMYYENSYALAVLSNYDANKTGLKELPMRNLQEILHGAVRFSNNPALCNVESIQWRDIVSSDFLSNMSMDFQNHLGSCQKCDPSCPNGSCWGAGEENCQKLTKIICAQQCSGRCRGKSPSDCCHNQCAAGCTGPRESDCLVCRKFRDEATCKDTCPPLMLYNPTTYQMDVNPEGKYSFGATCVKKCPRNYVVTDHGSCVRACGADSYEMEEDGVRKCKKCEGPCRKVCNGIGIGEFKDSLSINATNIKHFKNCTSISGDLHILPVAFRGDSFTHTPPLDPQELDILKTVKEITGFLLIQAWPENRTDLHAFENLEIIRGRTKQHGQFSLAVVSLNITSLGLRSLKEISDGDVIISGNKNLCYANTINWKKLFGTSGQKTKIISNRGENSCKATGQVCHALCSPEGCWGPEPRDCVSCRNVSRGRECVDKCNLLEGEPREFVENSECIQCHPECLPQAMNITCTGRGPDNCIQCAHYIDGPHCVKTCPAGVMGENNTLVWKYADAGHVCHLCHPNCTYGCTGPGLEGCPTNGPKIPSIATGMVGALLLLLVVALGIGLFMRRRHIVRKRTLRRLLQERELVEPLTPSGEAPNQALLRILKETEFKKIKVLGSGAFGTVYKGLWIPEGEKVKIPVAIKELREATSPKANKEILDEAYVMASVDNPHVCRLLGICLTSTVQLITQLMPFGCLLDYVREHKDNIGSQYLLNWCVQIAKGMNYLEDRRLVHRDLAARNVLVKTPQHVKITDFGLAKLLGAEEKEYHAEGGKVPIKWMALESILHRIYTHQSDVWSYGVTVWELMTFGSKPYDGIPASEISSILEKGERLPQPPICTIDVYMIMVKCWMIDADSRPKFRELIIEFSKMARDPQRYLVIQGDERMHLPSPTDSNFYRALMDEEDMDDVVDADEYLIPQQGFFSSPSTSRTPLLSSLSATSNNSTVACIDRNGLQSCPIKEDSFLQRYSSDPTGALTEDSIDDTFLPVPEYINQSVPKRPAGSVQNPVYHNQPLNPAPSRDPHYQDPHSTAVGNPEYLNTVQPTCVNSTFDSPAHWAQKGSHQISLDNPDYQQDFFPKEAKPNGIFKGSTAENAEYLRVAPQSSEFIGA
Follistatin-related protein 3 (Homo sapiens), sequence (O95633 whole entry, looked up): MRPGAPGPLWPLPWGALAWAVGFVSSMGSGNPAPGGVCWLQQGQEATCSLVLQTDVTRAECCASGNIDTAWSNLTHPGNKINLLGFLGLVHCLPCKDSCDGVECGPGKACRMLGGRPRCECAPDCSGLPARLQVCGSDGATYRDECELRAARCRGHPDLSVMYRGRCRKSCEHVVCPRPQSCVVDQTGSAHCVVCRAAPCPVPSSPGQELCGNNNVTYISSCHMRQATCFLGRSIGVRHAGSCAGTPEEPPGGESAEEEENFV
Fibroblast growth factor 10 (Homo sapiens), sequence (O15520 whole entry, looked up): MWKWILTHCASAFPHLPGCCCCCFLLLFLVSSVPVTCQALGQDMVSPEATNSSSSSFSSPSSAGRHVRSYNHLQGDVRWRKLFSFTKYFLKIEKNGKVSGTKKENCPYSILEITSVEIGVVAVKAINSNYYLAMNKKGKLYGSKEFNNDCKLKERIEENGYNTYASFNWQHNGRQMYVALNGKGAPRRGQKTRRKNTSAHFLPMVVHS
Alpha-bungarotoxin (Bungarus multicinctus), sequence (P60615 whole entry, looked up): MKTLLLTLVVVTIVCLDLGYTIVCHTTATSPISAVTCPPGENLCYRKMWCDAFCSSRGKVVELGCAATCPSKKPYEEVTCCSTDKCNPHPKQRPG
Torsin-1A-interacting protein 1 (Homo sapiens), sequence (Q5JTV8 whole entry, looked up): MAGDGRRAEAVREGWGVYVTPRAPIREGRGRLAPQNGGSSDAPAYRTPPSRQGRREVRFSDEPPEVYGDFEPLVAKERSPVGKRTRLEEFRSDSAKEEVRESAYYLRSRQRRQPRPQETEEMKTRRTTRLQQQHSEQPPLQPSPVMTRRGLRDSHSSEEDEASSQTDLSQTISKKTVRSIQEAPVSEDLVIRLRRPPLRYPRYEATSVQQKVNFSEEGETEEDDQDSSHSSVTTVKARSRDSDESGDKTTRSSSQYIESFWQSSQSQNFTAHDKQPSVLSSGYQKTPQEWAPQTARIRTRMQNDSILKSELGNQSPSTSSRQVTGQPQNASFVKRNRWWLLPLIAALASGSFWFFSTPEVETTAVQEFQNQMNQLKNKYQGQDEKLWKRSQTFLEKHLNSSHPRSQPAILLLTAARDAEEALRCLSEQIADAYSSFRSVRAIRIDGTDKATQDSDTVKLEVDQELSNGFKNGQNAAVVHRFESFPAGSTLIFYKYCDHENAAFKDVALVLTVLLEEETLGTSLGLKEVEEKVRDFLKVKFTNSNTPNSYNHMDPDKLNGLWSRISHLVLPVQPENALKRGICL
Dickkopf-related protein 1 (Homo sapiens), sequence (O94907 whole entry, looked up): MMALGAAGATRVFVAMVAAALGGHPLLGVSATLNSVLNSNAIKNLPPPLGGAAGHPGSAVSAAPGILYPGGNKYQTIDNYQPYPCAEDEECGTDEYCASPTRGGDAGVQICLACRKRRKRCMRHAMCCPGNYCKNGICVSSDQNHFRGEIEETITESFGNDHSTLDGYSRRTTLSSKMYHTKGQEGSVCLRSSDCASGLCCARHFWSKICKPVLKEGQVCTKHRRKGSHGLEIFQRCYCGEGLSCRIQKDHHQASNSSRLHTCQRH
Left-right determination factor 2 (Homo sapiens), sequence (O00292 whole entry, looked up): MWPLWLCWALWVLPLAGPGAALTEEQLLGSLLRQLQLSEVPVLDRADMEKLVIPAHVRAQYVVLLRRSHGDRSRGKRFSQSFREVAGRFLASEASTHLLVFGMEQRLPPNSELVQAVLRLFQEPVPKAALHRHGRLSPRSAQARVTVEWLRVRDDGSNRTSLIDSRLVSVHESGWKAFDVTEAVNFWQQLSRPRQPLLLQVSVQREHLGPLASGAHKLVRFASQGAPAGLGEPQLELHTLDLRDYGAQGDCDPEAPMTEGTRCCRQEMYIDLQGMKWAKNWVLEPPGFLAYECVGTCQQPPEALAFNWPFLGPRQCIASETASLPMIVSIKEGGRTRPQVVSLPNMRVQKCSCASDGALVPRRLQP

Consider `CCOC(=O)C1=CCC(c2cccn2C(=O)OC(C)(C)C)N(S(=O)(=O)c2ccc(C)cc2)C1` (stereo not given), for which the composite z-score worked out at 1.45 in [1]; 0.484 in experiment [2]; 0.574 in experiment [3]; 0.404 in [5]; 1.3 in experiment [6]; 0.698 in experiment [7]. In addition, the composite z-score in [8] was found to be 0.922; in experiment [9], 0.0815; in experiment [10], 1.46; in experiment [11], 0.18; in experiment [13], 0.379; in experiment [14], 0.864. The composite z-score was 0.439 in [15]; -0.104 in [16]; 0.428 in [17]; 1.21 in experiment [18]; 1.52 in [19]; 2.21 in experiment [20]. In addition, the z-score was -0.799 (inactive) in experiment [4] and -3.94 in experiment [12].

In the case of `COCCOC(=O)N1C(=O)[C@@]2(c3cc(C#CCNC(N)=O)ccc31)[C@H](C(=O)N1CCN(c3ncccn3)CC1)[C@H]1C(=O)O[C@H](c3ccccc3)[C@H](c3ccccc3)N1[C@@H]2c1ccc(O)cc1`, the composite z-score in experiment [1] was 0.505; in [2] it was -0.326; in experiment [3], -0.47; in experiment [5], -0.735; in experiment [6], -0.438; in experiment [7] it was -1.14. Moreover, the composite z-score is -0.997 in [8]; -1.92 in experiment [9]; -0.853 in experiment [10]; -0.381 in experiment [11]; -1.67 in [13]; -0.777 in experiment [14]. Besides, the composite z-score was -0.686 in experiment [15]; -0.408 in [16]; -0.461 in experiment [17]; -0.294 in experiment [18]; -0.92 in experiment [19]; 0.165 in experiment [20]. The z-score in [4] was -0.428 (inactive); in experiment [12] it was 0.894.

In the case of `C[C@H]1C2[C@H](Cc3ccccc3)NC(=O)[C@]23C(=O)N[C@@H](Cc2ccccc2)C(=O)N2CCC[C@H]2C(=O)NC/C=C/CC/C=C/C3[C@@H]2O[C@]12C` (stereo not given in full), the composite z-score in experiment [1] is 1.26; in experiment [2] it was -0.297; in [3], -0.684; in experiment [5] it was 1.38; in [6], 0.769; in experiment [7], -0.0947. The composite z-score is 0.895 in [8]; 0.272 in experiment [9]; 0.87 in [10]; 0.611 in [11]; 0.148 in [13]; -0.133 in experiment [14]. For the same compound, the composite z-score in [15] was -0.945; in experiment [16], -0.156; in [17], -0.221; in [18], -0.0503; in experiment [19], 0.0565; in [20], 0.857. Further, the z-score is 0.437 (inactive) in experiment [4] and -0.382 in [12].

For the compound `O=C1C[C@@](C(=O)NCC(F)(F)F)(c2ccc([N+](=O)[O-])cc2)[C@@H](c2ccc(CO)cc2I)N1CC12CC3CC(CC(C3)C1)C2`, the composite z-score in experiment [1] is 1.5; in experiment [2], -0.113; in [3], 0.0558; in experiment [5] it was 0.343; in [6], 0.785; in experiment [7] it was 0.237. The composite z-score was 0.406 in [8]; -0.0464 in experiment [9]; 0.227 in [10]; 1.31 in experiment [11]; 0.0604 in [13]; 0.595 in experiment [14]. Besides, the composite z-score is 0.149 in experiment [15]; -0.0843 in experiment [16]; -0.314 in experiment [17]; -0.229 in experiment [18]; 0.349 in experiment [19]; 1.23 in [20]. Also, the z-score in experiment [4] was -1.85 (inactive); in [12] it was -3.3.

`C=CCNC(=O)[C@H]1[C@@H]2C(=O)O[C@@H](c3ccccc3)[C@@H](c3ccccc3)N2[C@@H](c2ccc(OCCO)cc2)[C@]12C(=O)N(C(=O)OCCOC)c1ccc(C#CCC(C(=O)OC)C(=O)OC)cc12`: the composite z-score is 1.4 in [1]; 0.713 in experiment [2]; 0.997 in [3]; 1.44 in [5]; 1.16 in experiment [6]; 0.524 in experiment [7]. Besides, the composite z-score in [8] was found to be 1.08; in experiment [9], 0.5; in experiment [10] it was 0.768; in experiment [11], 1.41; in [13], 0.158; in [14], 1.58. Besides, the composite z-score in experiment [15] stood at 0.81; in [16] it was 0.291; in experiment [17] it was 2.08; in experiment [18], 1.42; in experiment [19], 2.68; in [20] it was 1.63. Also, the z-score is 0.345 (inactive) in experiment [4] and -1.54 in experiment [12].

For the compound `CN(C)CCCCCCNC(=O)[C@@H]1C[C@@H]2C(=O)N[C@@H](CCCC[N+](C)(C)C)C(=O)N2[C@@H]1c1cccc(OCCO)c1`, the composite z-score in experiment [1] was 0.512; in [2], 0.116; in experiment [3], 0.474; in experiment [5], -1.11; in [6], 0.218; in experiment [7], -0.962. The composite z-score in experiment [8] is -0.714; in experiment [9] it was -0.377; in experiment [10], -0.246; in experiment [11], -0.0272; in [13], -1.28; in experiment [14], -0.207. The composite z-score in experiment [15] is -0.327; in experiment [16] it was -0.0981; in [17], -0.295; in experiment [18] it was -0.444; in [19], 2.09; in experiment [20] it was 0.217. Moreover, the z-score in experiment [4] was -1.52 (inactive); in [12], 3.7.

For the origin of these results see PubChem BioAssay.
